From the supplement of paper PMC10338343
± gives the standard deviation.

system: MILI (PIWIL2) piRISC loaded with L1MC piRNA (26 nt); test: pre-steady-state target cleavage rate (min^-1); guide: L1MC piRNA 5'p-UAACUAAAUACUAUGCAAGCUGUAGG; MIWI and MILI are mouse PIWI proteins and EfPiwi is from a freshwater sponge; tags in brackets are library labels; higher = faster piRNA-guided slicing of the target; conditions: auxiliary factor: 500 nM mouse GTSF1
Outline: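 Cleave-'n-Seq: a transcribed, DNA-blocked target RNA library (0.1 nM) was mixed with 1 nM active affinity-purified piRISC carrying one synthetic guide, with or without 500 nM GTSF1 partner protein, in HEPES–potassium acetate buffer at 33 °C for 0–8 or 0–960 min. Uncleaved targets were sequenced and normalised to depth and to weakly complementary targets. Three trials were pooled, and k3 was capped at 0.0001 min^-1. The pre-steady-state cleavage rate came from a burst-and-steady-state fit.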

| Sequence | pre-steady-state target cleavage rate |
| --- | --- |
| UCCUGGUACUGCUUGCAUAGUAUUUACUUA | 0.0201 ± 0.0085 |
| UCCUGGAUGUGCUUGCAUAGUCAUUUAGUUA | 0.00678 ± 0.0044 |
| UCCUGGAUGUCCUACGAUAGUAUUUAGUUA | 0.007 ± 0.004 |
| UCCUGGAUGAGCUUGCAUAGUAAAUAGUAA | 0.0816 ± 0.026 |
| UCCUGGAUCAGCUUGCAUAGUAAAAACAAA | 0.027 ± 0.0099 |
| UCCUGCUACAGCUACCAUAGUAUUUAGUAA | 0.158 ± 0.029 |
| UCCUGGAUCAGCAUGCAUAGAAUUUAGUUA | 0.0386 ± 0.0077 |
| UCCUGGAACAGCUUGCAUAGAAUUUACAAA | 0.0177 ± 0.0082 |
| UCCUCCUUCAGCUUGCAUAGAAUUUAGUUA | 0.0772 ± 0.016 |
| UCCUCCUACAGCUUGCAUACUAUUUUCAAA | 0.0677 ± 0.018 |
| UCCUCCUACAGCUUGCAUAGUAUUAAGUAA | 0.17 ± 0.037 |
| UCCUGGAUGUGCAACCAUAGUAUUUAGUUA | 0.0128 ± 0.0042 |
| UCCUGGAUCAGCUUGCAUAGAAUUUACAAA | 0.00722 ± 0.0036 |
| UCCUGGUAGAGCUUGCAUAGUAUUUACAAA | 0.015 ± 0.0066 |
| UCCUGGAACAGCUUGCUAUGUAUUUAGAAA | 0.00873 ± 0.0046 |
| UCCUGGAUCAGCUUGCAUUCUAUUUAGUUA | 0.0266 ± 0.0066 |
| UCCUGGAUGUCCUUGCAUAGUAUAAUGUUA | 0.0286 ± 0.011 |
| UCCUGGUACAGCUUGCAUAGUAUUUACUAA | 0.0179 ± 0.0081 |
| UCCUGGAUGUCCUUGCAAUAGUAUUUAGUUA | 0.00466 ± 0.0043 |
| UCCUGGAUGUCGAUGCAUAGUAUUUAGAUA | 0.0384 ± 0.011 |
| UCCUGGAUGUCCUUGCAUAGUAUAUAGAUA | 0.0132 ± 0.0063 |
| UCCUGGAUGUGCAUGCAUAGAAUUUAGUUA | 0.00714 ± 0.0044 |
| UCCUCCAACAGCUUGCAUAGUAUUUUGUUA | 0.108 ± 0.019 |
| UCCUGGAUCAGCUUGCUUAGUAUUUUCAAA | 0.0126 ± 0.0057 |
